# Laboratory results reported in PubChem BioAssay (Tox21).
# Records with an inconclusive call do not appear. The source made the active and inactive calls. The call rests on the fitted dose curve. Where a SMILES comes first, the peptide text is derived from it.
# Target: Retinoic acid receptor RXR-alpha (Homo sapiens) (UniProt P19793)
# Experiment: qHTS assay to identify small molecule agonists of the RXR signaling pathway (AID 1159527); further: nearly all actives have a fitted effect of over 35% in size
# Conditions: HEK293T RXRa-UAS-bla, beta-lactamase ratio, 16 h; series mostly up to 76.8 µM; activation: at the top concentration
# Description: U.S. Tox21 Program National Center for Advancing Translational Sciences [NCATS] NIH Chemical Genomics Center [NCGC] U.S. Environmental Protection Agency [EPA] National Institutes of Environmental Health Sciences [NIEHS] National Toxicology Program [NTP] U.S. Food and Drug Administration [FDA] Tox21 Assay Overview: The Retinoid X receptor (RXR), a nuclear hormone receptor expressed in liver, spleen, placenta, epidermis, central nervous system. These receptors are able to form homo and heterodimers with other nuclear receptors and due to this heterodimerizing ability, RXR functions as master regulators producing diverse physiological effects. Three subtypes of RXR exist; alpha, beta and gamma. Retinoid X receptor alpha (RXR-alpha) has potential roles in metabolic signaling pathways, skin alopecia, dermal cysts, cardiac development, insulin sensitization etc. Therefore screening environmental chemicals on RXR-alpha signaling can be used for the studies focused on such therapeutic applications. For quantification of RXR-alpha ligands signaling, GeneBLAzer RXR alpha-UAS-bla HEK 293T (Life Technologies, Carlsbad, CA) cells containing a beta-lactamase reporter-gene under control of Retinoid X receptor-alpha response element were used to screen Tox21 10K library.
# Tox21 Assay Protocol Summary: RXR-alpha HEK 293T cells were dispensed at 2,000 cells/6 uL of assay medium containing 2% charcoal-stripped FBS using a Multidrop Combi (ThermoFisher Scientific, Waltham, MA) dispenser. The assay was performed in black wall/clear-bottom 1536-well plates (Greiner Bio-One North America Inc. Monroe, NC). 9-cis retinoic acid was used as a positive control in the agonist mode screen. After the assay plates were incubated at 37 C and 5% CO2 for 5 hr, 23 nL of compounds dissolved in DMSO, positive controls or DMSO only were transferred to the assay plate by a Pintool station (Kalypsys, San Diego, CA). The assay plates were incubated at 37 C and 5% CO2 for 16 hr. One uL of LiveBLAzer B/G FRET substrate (Life Technologies) was added using a Flying Reagent Dispenser (Aurora Discovery, San Diego, CA) and the plates were incubated at room temperature for 2 hr. Fluorescence intensity (405 nm excitation, 460/530 nm emission) was measured using an Envision plate reader (PerkinElmer, Shelton, CT).
# On the % scale 0 is the no-effect control and ±100 the full control effect; potency means the concentration at half of the fitted maximal effect.
# Chain of Retinoic acid receptor RXR-alpha (Homo sapiens) (P19793 whole entry, looked up): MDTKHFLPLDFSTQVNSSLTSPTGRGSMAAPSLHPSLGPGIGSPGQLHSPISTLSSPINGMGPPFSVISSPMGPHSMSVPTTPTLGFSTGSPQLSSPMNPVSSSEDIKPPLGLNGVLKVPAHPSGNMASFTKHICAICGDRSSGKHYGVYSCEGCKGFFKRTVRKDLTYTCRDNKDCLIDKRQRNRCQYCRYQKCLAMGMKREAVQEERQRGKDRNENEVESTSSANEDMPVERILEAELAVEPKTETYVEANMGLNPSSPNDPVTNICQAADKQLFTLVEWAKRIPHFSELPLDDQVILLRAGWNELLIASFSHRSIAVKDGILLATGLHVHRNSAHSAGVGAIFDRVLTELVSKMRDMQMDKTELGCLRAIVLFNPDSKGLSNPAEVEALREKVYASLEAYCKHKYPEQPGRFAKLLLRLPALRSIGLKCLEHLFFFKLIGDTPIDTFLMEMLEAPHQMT
SMILES,activation,Potency
CC(C)COC(=O)c1ccccc1,12.2% (inactive),
C=CCCCCCCCCC(=O)OCCCC,-10.3% (inactive),
C=CC/C=C/C,5.14% (inactive),
O=C[O][Al]([O]C=O)[O]C=O,5.13% (inactive),
N[C@@H](CSCCCO)C(=O)O,12.4% [at 15.8 µM] (inactive),
CCC(=O)Oc1ccc2c(c1)CC[C@@H]1[C@@H]2CC[C@@]2(C)[C@H]1C[C@@H](OC(=O)CC)[C@@H]2OC(=O)CC,-18.2% [at 35.3 µM] (inactive),
O=C(NCN1CCOCC1)c1cnccn1,3.83% [at 35.3 µM] (inactive),
Fc1ccccc1,8.95% (inactive),
Cc1ccc2c(c1)C(=O)c1ccccc1C2=O,-12.2% (inactive),
Cc1cc(C)c(C(=O)O)c(C)c1,0.115% (inactive),
CC1=NN(c2ccc(S(=O)(=O)O)cc2)C(=O)C1,-1.05% (inactive),
COc1cc2c(cc1OC)C(=O)C(CC1CCN(Cc3ccccc3)CC1)C2 (stereo not given),-2.13% [at 35.3 µM] (inactive),
COC(=O)c1cccc(Cl)c1,10.9% (inactive),
CCCCSCCCC,,21.9 µM (active)
NCCOCCN,4.65% (inactive),
C/C=C(\C)C(=O)OCCc1ccccc1,7.99% (inactive),
CC1OCCC1=O (stereo not given),-4.31% (inactive),
CC(=O)N[C@@H](CO)C(=O)N[C@@H](CC(=O)O)C(=O)N[C@@H](CCCCN)C(=O)N1CCC[C@H]1C(=O)O (Ac-SDKP-OH),9.97% [at 35.3 µM] (inactive),
C=C(C)[C@@H]1CC=C(C)C(=O)C1,3.62% (inactive),
OC[C@H]1O[C@@H](O[C@@H]2[C@@H](CO)O[C@](O)(CO)[C@H]2O)[C@H](O)[C@@H](O)[C@H]1O,-6.79% [at 35.3 µM] (inactive),

SMILES,activation,Potency
CC(N)CCCC(C)(C)O (stereo not given),-2.53% [at 35.3 µM] (inactive),
c1ccc2c(CC3=NCCN3)cccc2c1,8.93% [at 35.3 µM] (inactive),
CC1CC(=O)CC(C)(C)C1 (stereo not given),1.08% (inactive),
CC1=C(O)C(=O)C(C)O1 (stereo not given),1.39% (inactive),
CC(C)CO,3.29% (inactive),
COCCc1ccccn1,0.965% [at 35.3 µM] (inactive),
CCCCC1CCC(O)CC1 (stereo not given),-1.09% (inactive),
C=CC(=O)OCC1CCCO1 (stereo not given),3.15% (inactive),
O=C1CCCCO1,2.57% (inactive),
CC/C=C\CCOC(=O)c1ccccc1O,13.1% (inactive),
CCN1CCCC1CN (stereo not given),3.22% [at 35.3 µM] (inactive),
CCC(C)C(=O)OCCc1ccccc1 (stereo not given),,43.6 µM (active)
O=Cc1cc2ccccc2o1,1.27% (inactive),
C=CCCCC,-6.07% (inactive),
C=CCCCCCCCC,-2.93% (inactive),
CCCC(=O)Nc1ccc(OCC(O)CNC(C)C)c(C(C)=O)c1 (stereo not given),3.32% [at 35.3 µM] (inactive),
CN(C)CC/C=C1/c2ccccc2COc2ccc(CC(=O)O)cc21,1.52% [at 35.3 µM] (inactive),
C=CC(=O)CCCCC,9.65% (inactive),
CSc1cnccn1,-1.59% (inactive),
[O]=[Mo](=[O])=[O],0.58% [at 15.8 µM] (inactive),
